# Test results: the supplement of paper PMC12669032
# A number with no mark means an inactive call.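 The calls were made as follows: active = AUC reduced over 20% with Padj below 0.05 in at least 2 of 3 replicates; inactive = otherwise.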
# What was measured:
# Assay in all cases: growth AUC relative to DMSO control (median of replicates) (fraction); higher = more growth (less inhibition), active = hit call of the paper
# Conditions in all cases: 20 µM; 24 h
# Coprococcus comes = test system: Coprococcus comes
# How it was run: (§1)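 Three biological replicates, each grown on a separate day, were combined as a median for every value. In each, a gut bacterial monoculture in mGAM started at OD600 0.05 and grew anaerobically at 37 °C with 20 µM compound (1% DMSO), with OD600 read hourly over 24 h. Area under the growth curve was normalised against the plate median of solvent-only wells, or against row and column medians on the industrial chemical plate, after the minimum OD was set to 0.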
# Escherichia coli ED1a = test system: Escherichia coli ED1a
# How it was run: as §1
# Escherichia coli IAI1 = test system: Escherichia coli IAI1
# How it was run: as §1
# Eubacterium rectale = test system: Eubacterium rectale
# How it was run: as §1
# [1] = test system: Fusobacterium nucleatum subsp. animalis
# How it was run: as §1
# Lactobacillus gasseri = test system: Lactobacillus gasseri
# How it was run: as §1
# Lactobacillus paracasei = test system: Lactobacillus paracasei
# How it was run: as §1
# Odoribacter splanchnicus = test system: Odoribacter splanchnicus
# How it was run: as §1
# [2] = test system: Parabacteroides distasonis
# How it was run: as §1
# Parabacteroides merdae = test system: Parabacteroides merdae
# How it was run: as §1
# Roseburia intestinalis = test system: Roseburia intestinalis
# How it was run: as §1
# Streptococcus salivarius = test system: Streptococcus salivarius
# How it was run: as §1
SMILES,growth AUC (Coprococcus comes),growth AUC (Escherichia coli ED1a),growth AUC (Escherichia coli IAI1),growth AUC (Eubacterium rectale),growth AUC [1],growth AUC (Lactobacillus gasseri),growth AUC (Lactobacillus paracasei),growth AUC (Odoribacter splanchnicus),growth AUC [2],growth AUC (Parabacteroides merdae),growth AUC (Roseburia intestinalis),growth AUC (Streptococcus salivarius)
C[N+](C)(C)CCCl.[Cl-],1.05,1.02,1.03,1.04,1.11,0.944,1.05,1.01,1.06,1.03,0.994,1.03
CCCSC(=O)N(CCC)CCC,0.994,0.974,0.985,1.01,1,1.01,0.954,1.01,0.995,0.991,0.994,1.04
OC(c1ccc(F)cc1)(c1cncnc1)c1ccccc1Cl (stereo unspecified),0.962,0.996,1.01,0.965,1.06,0.969,1.02,0.931,1,0.782 (active),0.975,0.996
C[C@@H](Oc1ccc(Oc2nc3ccc(Cl)cc3o2)cc1)C(=O)O,1.04,1.01,1.02,1.07,1.01,0.968,0.983,1.09,1.03,1.03,1.04,0.925
CN(C)C(=S)[S-].CN(C)C(=S)[S-].[Zn+2],0.834,0.953,0.906,0.563 (active),0.993,0.976,0.966,0.384 (active),0.954,0.699 (active),0.792,0.925
COP(=O)(OC)O/C(C)=C/C(=O)N(C)C,1,1,0.997,1.01,0.937,1.08,1.06,0.972,0.905,0.994,0.988,0.984
N#Cc1c(O)c(Cl)c(Cl)c(C#N)c1Cl,1.02,0.989,0.987,0.938,0.868,1.02,0.986,0.912,1.03,0.994,1.06,1
O=C1C=C(N(Cc2ccc(Cl)nc2)CC(F)F)CO1,1.02,0.971,0.994,0.959,1.05,1,0.869,1.01,0.999,1.01,1.02,0.979
CCN(CC)N=O,1.01,1.01,1.04,0.996,0.998,1.04,0.981,0.979,1,1.01,1,0.964
COc1ncc(F)c2nc(S(=O)(=O)Nc3c(F)cccc3F)nn12,1.03,1.01,0.989,1,1.02,1.01,1,0.992,0.983,1.01,1.02,1
CCOP(=O)(SC(C)CC)SC(C)CC (stereo unspecified),1.01,1.01,0.987,1.1,0.983,1.04,0.989,0.933,0.95,0.975,1.01,1.01
O=C(NC(=O)c1c(F)cccc1F)Nc1cc(Cl)c(OC(F)(F)C(F)C(F)(F)F)cc1Cl (stereo unspecified),0.919,0.996,1,1.01,1.01,0.989,0.976,0.993,0.964,0.988,1.02,0.958
ClC1=C(Cl)C(Cl)(C2(Cl)C(Cl)=C(Cl)C(Cl)=C2Cl)C(Cl)=C1Cl,1.05,1.04,1.01,0.861,1.13,1.01,0.987,1,0.958,0.863,0.91,0.962
COCc1c(F)c(F)c(COC(=O)C2C(C=C(C)C)C2(C)C)c(F)c1F (stereo unspecified),0.979,1.01,1.02,0.906,1.04,0.873,0.978,1.05,1.03,1.02,1,1.06
CCCCN(CCCC)N=O,0.982,0.995,1,1.02,1.02,1.11,1.02,1,1.16,1.01,1,1.01
CNC(=O)O/N=C/C(C)(C)S(C)(=O)=O,0.98,1.03,1.03,0.939,0.97,1.05,1,0.964,1.04,0.977,1.02,1.04
CNC(=O)Oc1cccc2c1OC(C)(C)C2=O,1.05,1.03,1.02,1.04,1.15,0.878,1.04,1.02,0.955,0.99,0.994,0.924
OC(c1ccc(Cl)cc1)(c1cncnc1)c1ccccc1Cl (stereo unspecified),0.987,0.991,0.973,1.14,1.01,0.922,1.12,0.611,0.886,0.299 (active),1,0.939
Oc1ccc(-c2ccccc2)cc1,1.01,0.991,0.987,1,0.968,1.04,0.693,1.09,1.02,0.989,0.947,0.968
CN(C)C(CSC(N)=O)CSC(N)=O.Cl,1.09,1.03,1.04,1.54,1.15,0.978,1.08,0.982,1.04,1.04,1.07,1
COP(=S)(OC)Oc1ccc([N+](=O)[O-])c(C)c1,0.982,0.986,0.979,1.1,0.994,1.01,1.01,0.962,0.89,0.944,0.949,0.991
CCC(C)c1cc([N+](=O)[O-])cc([N+](=O)[O-])c1O (stereo unspecified),0.884,0.935,0.924,0.939,0.737,0.959,0.925,0.799 (active),0.841,0.929,0.887,0.938
COP(=S)(NC(C)C)Oc1ccccc1C(=O)OC(C)C (stereo unspecified),1.03,1.02,0.988,0.92,1.08,0.984,0.962,1.07,0.53 (active),0.931,0.938,0.977
